# Reference: PubChem BioAssay AID624126 (The Scripps Research Institute Molecular Screening Center, 2012)
# The campaign covered roughly 360,000 compounds. About 1,400 (0.39%) were called active. Shown is part of a subset that was picked to be rich in actives. Values without a mark were called inactive.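 Rule for the calls: active = activation above its plate's cutoff, the mean activation of sample wells plus 3 SD; inactive = the rest.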
# Target: Muscarinic acetylcholine receptor M4 (Homo sapiens) (UniProt P08173)
# Sequence (P08173 whole entry, looked up): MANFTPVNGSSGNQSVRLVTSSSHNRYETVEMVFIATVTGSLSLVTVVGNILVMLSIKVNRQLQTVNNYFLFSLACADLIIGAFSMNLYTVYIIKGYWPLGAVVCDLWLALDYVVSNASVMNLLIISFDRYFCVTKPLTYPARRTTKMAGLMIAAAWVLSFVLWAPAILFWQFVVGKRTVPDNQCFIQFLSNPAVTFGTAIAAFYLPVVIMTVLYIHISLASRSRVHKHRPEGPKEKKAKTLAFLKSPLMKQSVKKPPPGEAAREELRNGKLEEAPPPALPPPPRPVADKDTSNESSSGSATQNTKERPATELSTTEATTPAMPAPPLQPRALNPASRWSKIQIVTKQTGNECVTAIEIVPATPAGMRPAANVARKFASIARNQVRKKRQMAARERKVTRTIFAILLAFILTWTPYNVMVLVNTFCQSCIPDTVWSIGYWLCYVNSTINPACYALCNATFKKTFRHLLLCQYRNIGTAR
# Assay: human M4 muscarinic receptor positive allosteric modulators, primary screen, CHO-K1 cells, Fluo-8 calcium fluorescence (AID 624126)
# Conditions: CHO-K1 hM4/Gqi5, Fluo-8 calcium fluorescence, ACh EC20; at 3 µM; hits give high values; 0% = ACh EC20, 100% = maximal ACh
row,SMILES,activation
1,O=C(Nc1ccc2c(c1)OCCO2)C(C1CC1)N1CCC(Cc2ccccc2)CC1 (stereo unspecified),-15.2%
2,CCn1cc(C(=O)NCCO)c(=O)c2cc(F)c(N3CCN(C)CC3)cc21,-4.27%
3,Cc1cc(NS(=O)(=O)c2ccc(NC(=O)c3cccc(OC(F)F)c3)cc2)nc(C)n1,3.12%
4,CCN(CC(=O)NCc1cccs1)C(=O)c1ccccc1F,0.45%
5,CCN(C(=O)COC(=O)c1ccc(COc2ccc3c(C)cc(=O)oc3c2)cc1)C1CCS(=O)(=O)C1 (stereo unspecified),-5.76%
6,O=C(NC1CCCC1)C(c1ccc(N2CCOCC2)cc1)N(C(=O)c1ccco1)c1ccccc1F (stereo unspecified),-4.93%
7,Cc1cc(Br)cn2c(Cc3ccsc3)c(-c3ccc(C#N)cc3)nc12,-5.22%
8,Cc1cccc(OCCC(=O)Nc2ccccc2C(N)=O)c1,0.92%
9,CN(Cc1ccccc1)C(=O)c1ccc(NC2=NC3CS(=O)(=O)CC3S2)cc1 (stereo unspecified),-4.53%
10,O=C(O)C1CCCN1S(=O)(=O)c1ccc2c(c1)CCC2 (stereo unspecified),-5.21%
11,Cn1c(SCC(=O)c2ccccc2)ncc(C(=O)Nc2ccc(F)cc2)c1=O,21.6% (active)
12,COCCn1c(SCC(=O)Nc2ccccc2F)nc2c(c1=O)SCC2,1.76%
13,CC(C)(C(=O)N1CCC1(C)C(=O)NS(=O)(=O)c1ccc(Br)cc1)c1ccccc1 (stereo unspecified),1.17%
14,CC1CCN(C(=O)c2ccc3c(=O)n4c(nc3c2)CCCCC4)CC1,14.7% (active)
15,CCN(CC)S(=O)(=O)c1ccc2c3c(cccc13)C(=O)S2,-6.1%
16,O=[N+]([O-])c1ccc(N2CCN(S(=O)(=O)c3ccc4ccccc4c3)CC2)cc1NCc1ccco1,14%
17,O=C(CCc1nc(-c2ccccc2)no1)Nc1cccc(C(=O)NC2CC2)c1,10.1%
18,CCOc1ccc(NC(=O)[C@H](C)NC(=O)C2CC(=O)N(c3ccc(OC)cc3)C2)cc1 (stereo partly specified),17.5% (active)
19,CCN1C(=O)c2cccc3c(S(=O)(=O)Nc4ccccc4O)ccc1c23,17.5% (active)
20,CCOC(=O)[C@]12CCCC=C1N(Cc1ccc3c(c1)OCO3)C(=O)[C@H](CC(=O)N1CCN(C(=O)c3ccco3)CC1)C2,13.2%
21,Cc1ccc(Cn2c(=N)c(S(=O)(=O)c3ccc(C)cc3)cc3c(=O)n4ccccc4nc32)cc1,3.3%
22,Cc1cc(C)c(S(=O)(=O)Nc2c(C)n(C)n(-c3ccccc3)c2=O)cc1[N+](=O)[O-],-0.44%
23,CCOC(=O)c1cc(C(C)C)sc1NC(=O)COC(=O)c1nccnc1N,17%

row,SMILES,activation
1,Cc1ccc(N(C(=O)c2ccc(CN3CCOCC3)o2)C(C(=O)NCCC(C)C)c2cccs2)c(C)c1 (stereo unspecified),9.68%
2,CN=C(NC#N)NCCSCc1nc[nH]c1C,-5.15%
3,Cc1ccc(C(c2sc3nc(C)nn3c2O)N2CCN(c3ccccc3)CC2)cc1 (stereo unspecified),4.41%
4,CCc1ccc(NC(=O)C(C)OC(=O)/C=C/c2cccc([N+](=O)[O-])c2)cc1 (stereo unspecified),30.3% (active)
5,COc1cccc(NC(=O)Cn2c3ccccc3c3nc4n(c(=O)c32)CCS4)c1,7.32%
6,CCc1ccccc1NC(=O)CCOc1ccccc1,-7.57%
7,CCC(C)N(C(=O)CSc1ncnc2c1cnn2-c1ccccc1)C1CCS(=O)(=O)C1 (stereo unspecified),-4.86%
8,N/C(=N\OC(=O)CCc1ccccc1)c1ccc(Cl)cc1,12.9%
9,Cc1ccc(NC(=O)c2cnc(SCC(=O)NCC3CCCO3)n(C)c2=O)cc1 (stereo unspecified),21.4%
10,CC(Nc1nc(C(F)(F)F)nc2ccccc12)c1cccs1 (stereo unspecified),-11.8%
11,Cc1ccn2cc(-c3nonc3C)cc2c1,3.14%
12,O=C(Nc1c(Cl)cccc1Cl)C1CCC1,11.8%
13,Cn1cnc2c1c(=O)n(Cc1ccccc1C#N)c(=O)n2C,1.16%
14,COc1cc(/C=C/C(=O)N2CCc3ccccc3C2)cc(OC)c1OC,-4.53%
15,O=C(Nc1ccc(N2C(=O)c3cccc4cccc(c34)C2=O)cc1)c1ccc(N2CCCCC2)c([N+](=O)[O-])c1,4.02%
16,Cc1c(C=O)c2ccccc2n1CC(=O)O,4.05%
17,COCCNc1ncnc2c1ncn2[C@H]1CN(CCN2CCOCC2)C[C@@H](CO)O1,-3.76%
18,OCCCNc1nccc(-c2cc(Nc3cccc(Cl)c3)ncn2)n1,4.57%
19,CCCCN1C(=O)c2ccc(C(=O)Nc3ccc(S(=O)(=O)N(C)C)cc3)cc2C1=O,-10.2%
20,Cc1cc(C)c(OCCN2CC(C)OC(C)C2)c(Br)c1 (stereo unspecified),20.4% (active)
21,CCN(CC)S(=O)(=O)c1ccc(NC(=O)c2cccnc2Cl)c(NC(=O)c2cccnc2Cl)c1,2.53%
22,Cc1ccccc1OCC(=O)N(Cc1cccc(F)c1)C1CCS(=O)(=O)C1 (stereo unspecified),0.66%
23,Cc1noc(NS(=O)(=O)c2ccc(NC(=O)c3oc4ccc(F)cc4c3C)cc2)c1C,-0.81%

row,SMILES,activation
1,Cc1c(C(=O)NNC(=O)c2ccncc2)oc2ccccc12,5.49%
2,CCCc1cc(=O)[nH]c(SCC(=O)c2c(N)n(CC(C)C)c(=O)n(C)c2=O)n1,25.4% (active)
3,CCC(=O)c1cc(F)ccc1OCC(=O)Nc1ccc2c(c1)OCCO2,-4.48%
4,CCCCCN(C(=O)CCC(=O)OCC(=O)NC1CCC(C)CC1)c1c(N)n(CCCC)c(=O)[nH]c1=O (stereo unspecified),9.55%
5,CCN1CCC2(CCN(Cc3cn[nH]c3-c3ccc(OC)c(F)c3)C2)C1 (stereo unspecified),16.5%
6,O=C(Nc1ccccc1Cl)c1ccccc1S(=O)(=O)c1ccccc1[N+](=O)[O-],24.3% (active)
7,CC(C)c1nc(CNC(=O)CC2C(=O)NCCN2Cc2cccc(F)c2F)cs1 (stereo unspecified),-2.59%
8,COc1ccc(N2CCN(C(c3cc4ccc(C)cc4[nH]c3=O)c3nnnn3C3CCCC3)CC2)cc1 (stereo unspecified),-3.66%
9,COc1ccc(C(=O)CN2C(=O)NC3(CCc4ccccc43)C2=O)c(OC)c1 (stereo unspecified),22.9% (active)
10,CCOC(=O)[C@]12CCCC=C1N(Cc1ccc3c(c1)OCO3)C(=O)[C@H](CC(=O)NCc1cccs1)C2,23.3% (active)
11,CCOC(=O)c1sc(NC(=O)CSc2n[nH]c(CC)n2)nc1C,-9.01%
12,O=C(OC12CC3CC(CC(C3)C1)C2)c1ccc(NCc2cc(O)ccc2O)cc1,15.5% (active)
13,CCC/C(C)=N\Nc1nc2c(c(=O)n(C)c(=O)n2C)n1C,-1.33%
14,Cc1cc(OC(C)C(=O)Nc2ccc(S(=O)(=O)Nc3onc(C)c3C)cc2)cc(C)c1Cl (stereo unspecified),-0.5%
15,O=C1CN(C(=O)CN2C(=O)NC3(CCCCC3)C2=O)c2ccccc2N1,3.42%
16,Cn1c(CCN2CCN(c3ccccn3)CC2)nc2cc(NS(=O)(=O)c3ccc(F)cc3)ccc21,-13.9%
17,Cc1ccc(C)c(NC2=NCC(=O)N2c2ccc3c(c2)OCCO3)c1,-2.16%
18,CCCC[C@@H]1CN=C(N)N1CCc1cc(C(F)(F)F)cc(C(F)(F)F)c1,-12.2%
19,CCOC(=O)c1sc(/N=C/Nc2nc(C)c(C(=O)OCC)s2)nc1C,39% (active)
20,O=C(Nc1nnc(C2CC2)s1)c1ccccn1,28.3% (active)
21,N/C(=N\OC(=O)CCc1ccccc1)c1cccnc1,24.5% (active)
22,CN1CCN(c2cc3c(cc2F)c(=O)c(C(=O)O)cn3CCF)CC1,8.31%
23,CCCCc1ccc(NC(=S)N2CCCC(CO)C2)cc1 (stereo unspecified),0.72%

row,SMILES,activation
1,Cc1cc(C)c(C)c(S(=O)(=O)N2CCN(C(=O)c3ccc4c(=O)n5c(nc4c3)CCC5)CC2)c1C,-1.12%
2,CCN(CC(=O)NCc1cccs1)C(=O)/C=C/c1ccc(C)cc1,23.5% (active)
3,COc1ccc(N2CC(C(=O)N[C@@H](C)C(=O)N3CCCCC3)CC2=O)cc1 (stereo partly specified),-1.42%
4,CC[C@]1(O)CC2CN(CCc3c([nH]c4ccccc34)[C@@](C(=O)OC)(c3cc4c(cc3OC)N(C=O)[C@H]3[C@@](O)(C(=O)OC)[C@H](OC(C)=O)[C@]5(CC)C=CCN6CC[C@]43[C@@H]65)C2)C1 (stereo partly specified),-0.6%
5,CCCCCCn1cc(C(=O)O)c(=O)c2cc(F)c(N3CCCCC3)cc21,-1.05%
6,Cc1ccccc1CCNC(=O)C1CCC(=O)N(Cc2ccc(Cl)cc2)C1 (stereo unspecified),-4.94%
7,Cc1ccccc1NC(=O)CCOc1ccccc1,15.2% (active)
8,COc1cc(CCC(=O)OCC(=O)Nc2cccc(S(N)(=O)=O)c2)cc(OC)c1OC,1.58%
9,NC(=S)Nc1c(Cl)cccc1Cl,43.9% (active)
10,Cc1ccc(S(=O)(=O)N(C)C)cc1NC(=O)C(C)OC(=O)c1ccc2ccccc2n1 (stereo unspecified),21.1%
11,CN1CCN(S(=O)(=O)c2cccc(C(=O)Nc3cccc(S(N)(=O)=O)c3)c2)CC1,-0.95%
12,Cc1nc2sc(C(c3ccco3)N3CCC4(CC3)OCCO4)c(O)n2n1 (stereo unspecified),5.78%
13,CCOC(=O)CNC(=O)CSc1ccc2nnc(-c3cccnc3)n2n1,-1.25%
14,COc1cc2c(cc1OC)CN(C(C)C(=O)Nc1cccc(S(=O)(=O)N3CCOCC3)c1)CC2 (stereo unspecified),1.73%
15,COc1ccc(OC)c(S(=O)(=O)N2CCCC(C(=O)N3CCC(C(N)=O)CC3)C2)c1 (stereo unspecified),6.48%
16,Cc1nc(N)sc1N=Nc1c(C)n(C)n(-c2ccccc2)c1=O,3.22%
17,COC(=O)c1cc(C(=O)OCC(=O)Nc2cc(C)on2)cc([N+](=O)[O-])c1,19.2%
18,O=C(CSc1nnnn1-c1ccccc1)NCc1ccco1,-4.53%
19,Cc1c(Cl)cccc1NC(=O)CCC(=O)N/N=C/c1ccco1,4.77%
20,OC[C@@H]1CN(Cc2ccc(Cl)cc2)C[C@H](n2cnc3c(NCc4ccncc4)ncnc32)O1,-0.98%
21,COCCn1c(SCC(=O)Nc2ccc(F)cc2F)nc2c(c1=O)SCC2,0.05%
22,COc1ccc2nc(C)cc(Nc3cccc(C(=O)O)c3)c2c1,-1.48%
